# Assay outcomes (PubChem)
# The list is not random: actives were taken first. Their share in the collection is about 3.5%.
# GPR151 ag: activators of human GPR151; Q8TDV0; 650,000 compounds, 1% hits; activation, % at 11.2 µM; PathHunter beta-arrestin GPR151 cells, luminescence; AID 1508602; in the data active means activation above about 4.9%
# Target sequence (Q8TDV0 whole entry, looked up): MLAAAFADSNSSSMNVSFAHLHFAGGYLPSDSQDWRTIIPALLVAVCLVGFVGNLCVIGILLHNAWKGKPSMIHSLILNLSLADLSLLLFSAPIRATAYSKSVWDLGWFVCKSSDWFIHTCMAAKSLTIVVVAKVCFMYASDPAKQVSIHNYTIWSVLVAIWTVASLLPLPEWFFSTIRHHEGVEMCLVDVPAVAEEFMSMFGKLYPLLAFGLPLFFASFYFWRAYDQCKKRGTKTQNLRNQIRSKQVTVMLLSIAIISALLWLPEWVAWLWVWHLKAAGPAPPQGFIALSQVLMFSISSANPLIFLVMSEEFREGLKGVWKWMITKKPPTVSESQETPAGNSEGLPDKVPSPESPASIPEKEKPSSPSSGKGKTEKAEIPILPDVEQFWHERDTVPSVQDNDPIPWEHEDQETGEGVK
# FBW7 activator: activators of human E3 ligase FBW7 | Q969H0 | AlphaScreen FBW7–phospho-cyclin E peptide binding, activator screen | normalized activity (activation), % at 26.1 µM | 650,000 compounds, 0.13% hits | AID 1259310; in the data active means normalized activity above about 1.9%;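 further: purified mutant Fbw7 with reduced substrate affinity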
# MITF inh: blocks human microphthalmia-associated transcription factor; AlphaScreen MITF homodimerization, bead proximity signal; inhibition, % at 2.6 µM; 650,000 compounds, 0.91% hits; AID 1259374; in the data active means inhibition above about 50%
# TEAD-YAP inh: TEAD-YAP interaction inhibition. HEK-TIYL cells, TEAD-Gal4/YAP UAS-luciferase luminescence. inhibition, % at 9.12 µM. 640,000 compounds, 1.4% hits. AID 1259422; in the data active means inhibition above about 32%
# MITF confirm: human MITF inhibition, confirmation. shares compounds with MITF inh. AlphaScreen MITF homodimerization, biotin/His-MITF beads. inhibition, % at 2.6 µM. 4,700 compounds, 16% hits;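 active means inhibition above a cutoff derived from the DMSO control wells, cut at about 28% in these data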;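 further: inhibitors lower the bead chemiluminescence by keeping MITF from dimerizing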
# AlphaScreen DR: AlphaScreen optical interference, dose response counter-screen. shares compounds with MITF inh. AlphaScreen optical interference counterscreen, cell-free. IC50, µM. 480 compounds, 6% hits. AID 1259373; call rule not given here
# AS interf ctr: counter-screen: compounds optically interfering with AlphaScreen; AID 1259376; inhibition, % at 2.6 µM; LysRS AlphaScreen counterscreen, signal interference, triplicate; shares compounds with MITF inh; 4,700 compounds, 7.6% hits;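 active means inhibition above a cutoff derived from the DMSO control wells, cut at about 30% in these data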
# Hits are given with their value; - = inactive; . = no result shown.
SMILES,GPR151 ag,FBW7 activator,MITF inh,TEAD-YAP inh,MITF confirm,AS interf ctr,others
COc1ccc(C)cc1NC(=O)CNCc1ccco1,-,-,52.6,-,-,-,
NCCNC(CC(=O)Nc1cccc(Cl)c1Cl)C(=O)O (stereo unspecified),-,-,85,-,-,33,
COc1ccc(Cl)cc1NC(=O)CSc1nc(N)cc(N)n1,-,-,-,-,.,.,
COc1cc(/C=N\NC(=O)COc2ccc(C)cc2C)cc(OC)c1O,-,-,-,-,.,.,
COC(=O)c1c(N)n(-c2ccccc2Cl)c2nc3ccccc3nc12,-,-,-,-,.,.,
CCN1CCN(Cc2cccc(Oc3ccccc3)c2)CC1,-,-,66.4,-,-,-,
CCOC(=O)N1CCN(C(=O)Cn2nnnc2CN2CCCCCC2)CC1,-,-,-,-,.,.,
COCCCNC(=S)NNC(=O)c1ccccn1,-,-,114,-,113,100,
COc1cc(OC)c(OC)cc1CN1CCN(Cc2ccccc2Cl)CC1,-,-,74.8,-,-,-,
CN(C)CCCN(CCCN(C)C)Cc1ccc(C(F)(F)F)cc1,-,-,54,-,-,-,
CCN1CCN(CCCOc2ccccc2-c2ccccc2)CC1,-,-,59.8,-,-,-,
CCN(CC(=O)Nc1ccc(NC(C)=O)cc1)CC(=O)Nc1ccc(Cl)c(Cl)c1,-,-,94,-,-,-,
COc1cc(/C=N/NC(=O)CN2CC(c3ccccc3)CC2=O)cc2sc(=O)oc12 (stereo unspecified),-,-,-,-,.,.,
COc1cccc(C2CC(c3ccc(Br)cc3)Nc3ncnn32)c1 (stereo unspecified),-,-,-,-,.,.,
Clc1ccc(OCCN2CCOCC2)c(Br)c1,-,-,-,-,.,.,
Nc1cccc(-c2cn3c(NC(=O)CC4CC4)cnc3cn2)c1,-,-,-,-,.,.,
CC1=C(C(=O)Nc2ccccc2)C(c2ccc(C)o2)n2c(s/c(=C/c3ccccc3Cl)c2=O)=N1 (stereo unspecified),-,-,-,-,.,.,
O=C(c1cccc(F)c1)N1CCN(Cc2ccccc2C(F)(F)F)CC1,-,-,53,-,-,-,
CCC(C)NCCOc1cccc(Br)c1 (stereo unspecified),-,-,61,-,45,-,AlphaScreen DR=-
COc1cc(CN2CCN(Cc3ccc(C(F)(F)F)cc3)CC2)cc2c1OCO2,-,-,61,-,-,37,
Cc1ccc2cc(C#N)c(NCCCNC(=S)NCCCN(C)C)nc2c1C,-,-,-,-,.,.,
O=C(CN1CCC(Cn2cnc3ccccc32)CC1)N1CCc2ccccc21,-,-,81.5,35.1,-,-,
Cc1ccc(C2=CC(c3ccc(C)cc3)n3c(nc4ccccc43)N2)cc1 (stereo unspecified),-,-,-,-,.,.,
CN(NC(=O)CN1CCOCC1)c1ccccc1,-,-,51,-,-,-,
CC(=O)C(/C=N/NC(=O)c1ccccn1)=C(\C)O,-,-,59,-,33,57,
SMILES,GPR151 ag,FBW7 activator,MITF inh,TEAD-YAP inh,MITF confirm,AS interf ctr,others
COc1cc(-c2nc3sc4c(c3c(=O)[nH]2)CCCC4)ccc1OC(=O)c1ccc(F)cc1,-,-,75,-,-,-,
Cc1cc(Cl)c(OCCN2CCOCC2)c(Cl)c1,-,-,61,-,-,-,
Cc1noc(C2CN(C(=O)c3ccc(-n4cccc4)cc3)C2)n1,-,-,55,-,53,-,AlphaScreen DR=-
Cc1cc(C)n(-c2cc(N3CCN(C(=O)/C=C/c4ccco4)CC3)nc(C)n2)n1,-,-,-,-,.,.,
N#Cc1ccc(NC(=O)COC(=O)c2ccc(N)cc2)cc1,-,-,-,-,.,.,
Cc1ccc(N2C(=O)CC(Sc3nc(-c4ccccc4)ccc3C#N)C2=O)cc1 (stereo unspecified),-,-,-,-,.,.,
Cc1cncc2cccc(NC3CCCN(C(=O)c4cccc(Br)c4)C3)c12 (stereo unspecified),-,-,-,-,.,.,
